The record followed here is PubChem BioAssay (NCATS).

Assay [1] can be described thus: Primary qHTS for inhibitors of nuclear receptor binding SET domain protein 2 (NSD2) in an RCH-ACV wild type WT cells (2C) (AID 1645877). Also: nearly all actives have a fitted effect of over 70% in size. Also: potency is read from the fitted curve at half-maximal effect. As to activity change, negative = cell killing: % is scaled to controls: 0 for no effect and ±100 for the full control effect. On the technique in general: qHTS replaces the single test concentration by a dilution series.
For assay [2], the target named is Glutathione peroxidase 1 (Homo sapiens) (UniProt P07203). Briefly: Primary qHTS Assay for Inhibitors of Recombinant Selenoprotein Glutathione Peroxidase 1 (GPX1) (AID 1845191). Also: nearly all actives have a fitted effect of over 65% in size. As to activity, negative = inhibition: % is scaled to controls: 0 for no effect and ±100 for the full control effect. Summed up: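 NADPH consumption tracked by fluorescence at 340/450 nm between t=0 and t=15 min, room temperature. Final mix: 10 nM GPX1, 100 nM glutathione reductase, 1 mM GSH, 0.5 mM NADPH, 0.5 mM cumene hydroperoxide, 0.01% BSA; 30 min compound–enzyme preincubation.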

For assay [3], the target named is Phospholipid hydroperoxide glutathione peroxidase GPX4 (Homo sapiens) (UniProt P36969). Briefly: Primary qHTS Assay for Inhibitors of Recombinant Selenoprotein Glutathione Peroxidase 4 (GPX4) (AID 1845192). Also: nearly all actives have a fitted effect of over 65% in size. As to activity change, negative = inhibition: series mostly up to about 50 µM; % is scaled to controls: 0 for no effect and ±100 for the full control effect. Summed up:
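NADPH consumption followed by fluorescence at 340/450 nm, t=0 and after 15 min at room temperature. Reaction started with cumene hydroperoxide (0.5 mM final) after 30 min compound–GPX4 preincubation; final 200 nM GPX4, 100 nM GR, 1 mM GSH, 0.5 mM NADPH.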

Assay [4] deals with Luciferin 4-monooxygenase (Photinus pyralis) (UniProt P08659). Briefly: Primary firefly luciferase (FLuc) qHTS assay for identification of artifact compounds. (AID 1845220). Also: nearly all actives have a fitted effect of over 60% in size.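 As to activity change, negative = inhibition: series mostly up to about 54 µM; plate controls were DMSO vehicle for no effect and no enzyme for full effect.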 Summed up: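 Compounds sat 15 min at room temperature with 10 uM luciferin and 10 uM ATP (pH 7.6 Tris acetate). Firefly luciferase (10 nM final) was then added, and luminescence was read 5 min later. Data normalized to no-enzyme and DMSO controls were Hill-fitted.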

Assay [5] is described as follows: Primary fluorescence-based thiol-reactive (MSTI) qHTS assay for identification of artifact compounds. (AID 1845221). Also: nearly all actives have a fitted effect of over 65% in size. Also: potency is read from the fitted curve at half-maximal effect.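 As to activity change, negative = thiol reactive: series mostly up to about 54 µM; thiol-reactive compounds lower the probe fluorescence signal.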 In short, it runs like this:
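Probe: MSTI 4 uM, PBS pH 7.4, 2% DMSO. Incubation 1 h, RT, light-protected. Readout fluorescence 525/598 nm.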

For assay [6], the system named is Nanoluciferase (engineered Oplophorus gracilirostris luciferase). Kind of assay: Primary Nanoluciferase (NLuc) qHTS assay for identification of artifact compounds. (AID 1845222).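 Also: series mostly up to about 54 µM; 0% = DMSO and -100% = no enzyme.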 In short, it runs like this: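 Luminescence from secreted NLuc (filtered, 1:55-diluted S16 cell medium) read 5 min after Nano-Glo substrate; compounds preincubated 15 min, RT. Hill fits of inhibition normalized to DMSO and no-enzyme.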

Values joined by “and” are separate entries in the source; they are usually repeats but may differ in a detail not shown here. Identical values can stand only once. Values without a mark were called inactive. Inconclusive results are not listed. Active and inactive are the calls of the source. Calls follow the shape of the dose curve; as a rule, active = well fitted curve in the direction sought with a large enough effect; inconclusive = small, poorly fitted or top-dose-only effect, or another doubt; inactive = no such curve, though single readings can be large; an effect the other way counts as inactive or inconclusive.

Chain of Phospholipid hydroperoxide glutathione peroxidase GPX4 (Homo sapiens) (P36969 whole entry, looked up): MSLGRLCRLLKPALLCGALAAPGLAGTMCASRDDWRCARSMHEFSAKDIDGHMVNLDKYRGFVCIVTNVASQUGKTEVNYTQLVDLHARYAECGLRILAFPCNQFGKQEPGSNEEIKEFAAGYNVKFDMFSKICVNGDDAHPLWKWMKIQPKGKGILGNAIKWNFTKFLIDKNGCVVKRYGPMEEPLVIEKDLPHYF
Chain of Glutathione peroxidase 1 (Homo sapiens) (P07203 whole entry, looked up): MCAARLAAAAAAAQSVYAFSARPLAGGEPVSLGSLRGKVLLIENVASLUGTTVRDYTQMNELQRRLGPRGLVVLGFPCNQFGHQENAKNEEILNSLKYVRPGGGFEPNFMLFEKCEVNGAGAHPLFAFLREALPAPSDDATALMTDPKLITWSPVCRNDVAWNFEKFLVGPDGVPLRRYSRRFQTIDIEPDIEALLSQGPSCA

With `CC1=CC(=O)[C@H]2C(C)(C)CCC[C@]2(C)[C@@]1(O)CO`, the Potency result in assay [1], in assay [2], in assay [3], in assay [4], in assay [5] and in assay [6] was “inactive” in each case.
As to `C/C(=C\CCC1(C)C2CCC(C2)C1(C)O)C(=O)O` (stereo not given), the Potency entry in assay [1], in assay [2], in assay [3], in assay [4], in assay [5] and in assay [6] was “inactive” throughout.
With `CC(=O)O[C@@](C)(C(=O)/C=C/C(C)(C)O)[C@H]1[C@H](O)C[C@@]2(C)[C@@H]3CC=C4[C@@H](C=C(O)C(=O)C4(C)C)[C@]3(C)C(=O)C[C@]12C`, the Potency in assay [1] is 0.282 µM (active). Also, the Potency result in assay [2], in assay [3], in assay [4], in assay [5] and in assay [6] was “inactive” in each case.
For the molecule `COc1cc(N2CCOCC2)ccc1Nc1ncc(Cl)c(Nc2ccccc2NS(C)(=O)=O)n1`, the Potency in assay [1] was 1.83 µM (active); in assay [5], 1340 nM (active). The Potency entry in assay [2], in assay [3], in assay [4] and in assay [6] was “inactive” each time.
For `CC(C)NCC(C(=O)N1CCN(c2ncnc3c2C(C)CC3O)CC1)c1ccc(Cl)cc1` (stereo not given), the Potency in assay [1] was 2.3 µM (active). Also, the Potency entry in assay [2], in assay [3], in assay [4], in assay [5] and in assay [6] was “inactive” each time.
Regarding `O=C(c1cc2c(cc1F)OC(c1ccc(F)cc1)(c1ccc(Cl)cc1Cl)O2)N1CCOCC1` (stereo not given), the Potency in assay [1] was 20.5 µM (active). Moreover, the Potency result in assay [2], in assay [3], in assay [4], in assay [5] and in assay [6] was “inactive” in each case.
As for `CC1(C)CCC[C@@]2(C)C1[C@H](OC(=O)/C=C/C=C/C(=O)O)C=C1COC(=O)[C@@]12O` (stereo not given in full), the Potency result in assay [1], in assay [2], in assay [3], in assay [4], in assay [5] and in assay [6] was “inactive” each time.
As for `CC1OC(OC2C(O)C(OC3CCC4(C)C(CCC5(C)C4CC=C4C6CC(C)(COC7OC(CO)C(O)C(O)C7O)CC(O)C6(C)CCC45C)C3(C)C)OC(C(=O)O)C2O)C(O)C(O)C1OC1OCC(O)C(O)C1O` (stereo not given), the activity change, negative = cell killing in assay [1] was -2.6% [at 9.23 µM]. Besides, the Potency entry in assay [2] and in assay [3] was “inactive” each time. Further, the activity change, negative = inhibition in assay [4] was 0.0325% [at 11.6 µM]. Besides, the activity change, negative = thiol reactive in assay [5] was 24.3% [at 11.5 µM]. Moreover, the activity, negative = inhibition in assay [6] is -3.08% [at 11.6 µM].
On to `CC[C@H](C)[C@H](NC(=O)[C@H]([C@@H](C)CC)N(C)C(C)=O)C(=O)N[C@H](C(=O)N[C@@H](CC(C)C)C(=O)[C@@]1(C)CO1)[C@@H](C)O`, for which, in assay [1], the Potency was 0.0073 µM (active). Further, the Potency result in assay [2], in assay [3], in assay [4], in assay [5] and in assay [6] was “inactive” throughout.
Take `CCCN1CCN(c2ccc(C(=O)NC3(C(=O)NCC#N)CCCCC3)cc2)CC1`: the Potency result in assay [1], in assay [2], in assay [3], in assay [4], in assay [5] and in assay [6] was “inactive” throughout.
Take `CC1OC(OCC2OC(OC3CCC4(C)C(CCC5(C)C4CC=C4C6CC(C)(C)CCC6(C(=O)OC6OC(CO)C(O)C(O)C6O)CCC45C)C3(C)CO)C(O)C(O)C2O)C(O)C(O)C1O` (stereo not given): the activity change, negative = cell killing in assay [1] was -0.623% [at 9.23 µM]. Besides, the Potency entry in assay [2] and in assay [3] was “inactive” throughout. For the same molecule, the activity change, negative = inhibition in assay [4] was -1.2% [at 11.6 µM]. Further, in assay [5], the activity change, negative = thiol reactive was 188% [at 11.5 µM]. Also, the activity, negative = inhibition in assay [6] is 0% [at 11.6 µM].
Take `CC(=O)O[C@H]1[C@@H](O)[C@H](O[C@H]2[C@@H]3C=CO[C@@H](O[C@H]4O[C@@H](CO)[C@H](O)[C@@H](O)[C@@H]4O)[C@@H]3[C@@]3(CO)O[C@@H]23)O[C@@H](C)[C@@H]1OC(=O)/C=C/c1ccccc1`: the Potency result in assay [1], in assay [2], in assay [3], in assay [4] and in assay [6] was “inactive” each time. The Potency in assay [5] is 7930 nM (active).
Turning to `COC(=O)C1=CO[C@@H](O[C@@H]2O[C@H](CO)[C@@H](O)[C@H](O)[C@H]2O)[C@@H]2[C@@](C)(O)[C@@H](OC(=O)/C=C/c3ccc(O)cc3)C[C@]12O`, the Potency entry in assay [1], in assay [2], in assay [3], in assay [4] and in assay [6] was “inactive” throughout. Further, the Potency in assay [5] was 3270 nM (active).
For `COC1CC(O[C@H]2CC[C@@]3(C)C(=CC[C@]4(O)C3[C@H](OC(C)=O)[C@@H](OC(=O)c3ccccc3)[C@]3(C)[C@@H](C(C)=O)CC[C@@]34O)C2)OC(C)C1OC1CC(OC)C(OC2CC(OC)C(OC3OC(C)C(OC4OC(CO)C(O)C(O)C4O)C(OC)C3O)C(C)O2)C(C)O1` (stereo not given in full), the activity change, negative = cell killing in assay [1] is -8.43% [at 9.23 µM]. In addition, the outcome in assay [2] is “inactive [at 9.52 µM]”; in assay [4] it was “inactive [at 11.6 µM]”. The activity change, negative = inhibition in assay [3] is -9.45% [at 9.73 µM]. The activity change, negative = thiol reactive in assay [5] is 29.9% [at 11.5 µM]. Moreover, the activity, negative = inhibition in assay [6] is 2.42% [at 11.6 µM].
In the case of `O=C(C(c1ccccc1)c1ccccc1)N1CCN(CC(O)COc2cccc3ncccc23)CC1` (stereo not given), the Potency in assay [1] was 14.5 µM (active) and 20.9 µM (active). Further, the Potency entry in assay [2], in assay [3], in assay [4], in assay [5] and in assay [6] was “inactive” throughout.
